From PubChem BioAssay (EPA / NIEHS)
The source made the active and inactive calls. The calls were made as follows: active = hit-call score of the fitted dose curve at least 0.9, where 1 is the maximum; inactive = score below 0.9.

Assay: CCTE_Padilla_ZF_Score.Tail: CCTE's 144 Hour Post-fertilization zebrafish Assay Score for Tail Malformation, Padilla Lab (AID 2284414)
Method: CCTE_Padilla_ZF_Phenotype_Score is a whole embryo, multiplexed assay using zebrafish ova exposed for 144 hours post fertilization on a 96-well plate.CCTE_Padilla_ZF_Score.Tail is one of one assay component(s) measured or calculated from the CCTE_Padilla_ZF_Phenotype_Score assay. It is designed to make measurements of zebrafish development as detected with brightfield microscopy of developing zebrafish embryos.Data from the assay component CCTE_Padilla_ZF_Score.Tail was analyzed into 1 assay endpoints. This assay endpoint, CCTE_Padilla_ZF_Score.Tail, was analyzed in the positive analysis fitting direction relative to DMSO as the negative control and baseline of activity. Using a type of viability reporter, gain-of-signal activity can be used to understand changes in developmentals as they relate to the whole embryo. To generalize the intended target to other relatable targets, this assay endpoint is annotated to the zebrafish development intended target family, where the subfamily is lower trunk morphogenesis.
Zebrafish husbandry: Wild type adult zebrafish (Danio rerio; undefined outbred stock obtained from Aquatic Research Organisms, Hampton, NH, 03842) were housed in an AAALAC-approved animal facility at 28C with a 14:10 h light: dark cycle (lights on at 08:30 h). Adult fish (2-3 females per male; density = 15-20 adults per tank) were kept in one of several 9-liter (L) flow-through colony tanks (Aquaneering Inc., San Diego, CA). All adults in a colony tank were placed in a 2 L (static) breeding tank (Aquatic Habitats, Apopka, FL) one hour prior to light onset. Typically, adults from two to three colony tanks were mated on the same day. Two hours after light onset the adults were returned to the colony tank. All embryos were gathered from each breeder tank, pooled, and placed in a 28C water bath for 2 h, followed by two washes with 0.06% bleach (v/v) in 10% Hanks' Balanced Salt Solution (13.7 mM NaCl 0.54 mM KCl, 25 uM Na2HPO4, 130 uM CaCl2 100 um MgSO4 and 420 um NaHCO3,), hereafter referred to as Hanks' solution, for 5 min in order to remove any residual bacteria or fungi. Immediately following washing, the embryos were examined, and healthy embryos were separated from dead or unfertilized eggs and moved into fresh Hanks'. Chemical exposures: Zebrafish embryos were exposed in 96-well plates. Between 6- and 8-hours post fertilization (hpf), healthy embryos (with chorions) were transferred, one embryo per well, into 96 well (0.5 mL) microtiter plates (Cell Culture-Treated, Flat-Bottom Microplate 96 well [Corning Costar, Kennebunk, ME; Cat 09-761-145]) filled with 200 uL of Hanks' solution. A random number generator was used to assign the order in which the rows of embryos were plated in 96 well plates each week. After plating, the embryos were dosed with 0.8 uL of the chemical dosing solution then immediately sealed with AlumaSeal II (Excel Scientific Inc, Victorville, CA) to prevent volatilization of the chemicals, and then placed in a leakproof secondary container. These containers were placed in an incubator maintained on a 14:10 h light: dark cycle at 26C for rearing. On 5 dpf, live larvae were gently moved out of the plate with test chemicals and into a new 96 well mesh plate (Millipore Corp., Bedford, MA) with just the Hanks' solution. Once within the mesh well plate, the animals were rinsed with 400 uL of fresh Hanks' three times, and then the plates were covered with a non-adhesive material (Microseal A, BioRad, Hercules, CA), plate lid added, and then plate sides wrapped in Parafilm (PM992, Bermis Company, Neenah, WI), and returned to the incubator. […]

Row | SMILES | outcome
1 | O=S(=O)(O)CCC(F)(F)C(F)(F)C(F)(F)C(F)(F)C(F)(F)C(F)(F)C(F)(F)C(F)(F)F | inactive
2 | CCOC(=O)CC(=O)C(F)(F)C(F)(F)F | inactive
3 | O=C(O)C(F)(F)C(F)(F)C(F)(F)OC(F)(C(F)(F)F)C(F)(F)F | inactive
4 | C=C(C)C(=O)OCC(F)(F)C(F)(F)C(F)(F)C(F)F | inactive
5 | OCCCC(F)(F)C(F)(F)C(F)(F)C(F)(F)C(F)(F)C(F)(F)C(F)(F)C(F)(F)F | inactive
6 | O=S(=O)(OCC(F)(F)F)C(F)(F)C(F)(F)C(F)(F)C(F)(F)F | inactive
7 | OCC(F)(F)C(F)(F)C(F)(F)C(F)(F)C(F)(F)C(F)(F)C(F)(F)C(F)(F)CO | inactive
8 | O=S(=O)(Cl)C(F)(F)C(F)(F)C(F)(F)C(F)(F)C(F)(F)C(F)(F)C(F)(F)C(F)(F)F | inactive
9 | O=C(O)CCC(F)(F)C(F)(F)C(F)(F)F | inactive
10 | OCC(F)(F)C(F)(F)C(F)(F)C(F)(F)C(F)(F)C(F)(F)CO | inactive
11 | CO[Si](C)(CCC(F)(F)C(F)(F)C(F)(F)C(F)(F)C(F)(F)C(F)(F)F)OC | inactive
12 | C=CC(=O)OCC(F)(F)C(F)(F)C(F)(F)COC(=O)C=C | inactive
13 | CCN(CCO)S(=O)(=O)C(F)(F)C(F)(F)C(F)(F)C(F)(F)C(F)(F)C(F)(F)C(F)(F)C(F)(F)F | inactive
14 | NCC(F)(F)C(F)(F)C(F)(F)C(F)(F)C(F)(F)C(F)(F)F | inactive
15 | C=CC(=O)OCCC(F)(F)C(F)(F)C(F)(F)C(F)(F)F | inactive
16 | NC(O)(C(F)(F)F)C(F)(F)F | inactive
17 | FC(F)(F)C(F)(F)C(F)(F)C(F)(F)C(F)(F)C(F)(F)C(F)(F)CCI | inactive
18 | COC(F)(C(F)F)C(F)(F)F (stereo not given) | inactive
19 | NS(=O)(=O)C(F)(F)C(F)(F)C(F)(F)C(F)(F)C(F)(F)C(F)(F)F | inactive
20 | NC(=O)C(F)(F)C(F)(F)C(F)(F)C(F)F | inactive

Row | SMILES | outcome
21 | O=C(O)C(F)(F)C(F)(F)C(F)(F)C(=O)O | inactive
22 | CN(C(=O)C(F)(F)C(F)(F)C(F)(F)F)[Si](C)(C)C | inactive
23 | O=C(O)C(F)(F)OC(F)(F)C(F)(F)OC(F)(F)C(F)(F)OC(F)(F)F | inactive
24 | OCC(O)CC(F)(F)C(F)(F)C(F)(F)C(F)(F)F (stereo not given) | inactive
25 | OCC(O)CC(F)(F)C(F)(F)C(F)(F)C(F)(F)C(F)(F)C(F)(F)C(F)(F)C(F)(F)F (stereo not given) | inactive
26 | O=C(O)CCC(F)(F)C(F)(F)C(F)(F)C(F)(F)C(F)(F)C(F)(F)C(F)(F)F | inactive
27 | OCC(F)(F)C(F)(F)C(F)(F)CO | inactive
28 | NC(=O)C(F)(F)C(F)(F)C(F)(F)C(F)(F)C(N)=O | inactive
29 | C[Si](Cl)(Cl)CCC(F)(F)C(F)(F)C(F)(F)C(F)(F)C(F)(F)C(F)(F)F | inactive
30 | C=CC(=O)OCC(F)(F)C(F)(F)C(F)(F)C(F)(F)C(F)(F)C(F)(F)C(F)(F)C(F)F | inactive
31 | OC(O)C(F)(F)C(F)(F)F | inactive
32 | O=C(Cl)C(F)(F)C(F)(F)C(F)(F)C(F)(F)C(F)(F)C(F)(F)C(F)(F)F | inactive
33 | FC(F)(F)C(F)(F)C(F)(F)CC1CO1 (stereo not given) | inactive
34 | NC(=O)C(F)(F)C(F)(F)C(F)(F)C(F)(F)C(F)(F)C(F)(F)C(F)(F)F | inactive
35 | O=C(O)C(F)(F)C(F)(F)C(F)(F)OC(F)(F)F | inactive
36 | OCCCCC(F)(F)C(F)(F)C(F)(F)C(F)(F)F | inactive
37 | O=C(O)C(F)(F)C(F)(F)C(F)(F)C(F)(F)C(F)(F)C(F)(F)C(F)F | inactive
38 | O=S(=O)(O)CCC(F)(F)C(F)(F)C(F)(F)C(F)(F)F | inactive
39 | O=C(F)C1(F)C(F)(F)C(F)(F)C(F)(F)C(F)(F)C1(F)F | inactive
40 | NC(=O)C(F)(F)C(F)(F)C(F)(F)F | inactive
